Results filed as inconclusive are left out. Activity calls are given as the source filed them. Rule for the calls, unless noted: active = hit-call score of the fitted dose curve at least 0.9, where 1 is the maximum; inactive = score below 0.9.
Key:
[1] = ACEA_ER_80hr: ACEA Biosciences xCELLigence Real-Time Cell Analysis on Estrogen Receptor Agonism for Proliferation (AID 2282667; active = hit-call score of the fitted dose curve at least 0.9, where 1 is the maximum); conditions: T47D proliferation, impedance (xCELLigence), 80 h
In short: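 Impedance readout (RT-CES) of T47D proliferation at 80 h post-dose; gain of signal vs DMSO baseline. Compounds: 8 conc, 1:4 serial, top 100 uM final, ≤0.5% DMSO; biological duplicate.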

[2] = APR_HepG2_CellCycleArrest_24hr: Apredica 24-hour HepG2 Assay for Cell Cycle Arrest (AID 2282905); conditions: imaging, actives raise or lower the signal;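 note: cell cycle arrest scored as ratio of 2N to 4N nuclear DNA content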
In short: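 Readout: Hoechst 33342 nuclear DNA content by high-content fluorescent imaging, six images/well, 20x. Human HepG2 liver cells, 24 hr compound exposure, 0.39–200 uM, final DMSO 0.5% v/v. Gain or loss fitted relative to DMSO baseline.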

[3] = APR_HepG2_NuclearSize_24hr: Apredica 24-hour HepG2 Assay for Nuclear Size (AID 2282907); conditions: high-content imaging, actives raise or lower the signal
In short: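 Read-out: nuclear diameter from Hoechst 33342 (2 ug/mL) imaging of fixed HepG2 cells, 20x, six fields/well. Compounds ran at 0.39–200 uM for 24 hr, 0.5% DMSO final. Gain or loss was fitted bidirectionally relative to the DMSO baseline.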

[4] = APR_HepG2_CellLoss_24hr: Apredica 24-hour HepG2 Assay for Cell Loss (AID 2282908); conditions: high-content imaging;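 for AC50: fit in both directions so a hit may be cell loss or gain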
In short: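 Read-out: Hoechst 33342-stained nuclei counted by automated fluorescence imaging after formaldehyde fixation and Triton permeabilization. Ten concentrations, 0.39 to 200 uM, duplicate wells, 0.5% DMSO final. Gain or loss of signal fitted relative to DMSO baseline.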

[5] = APR_HepG2_MicrotubuleCSK_24hr: Apredica 24-hour HepG2 Assay for Microtubule CSK Stabilty (AID 2282909); conditions: HepG2 microtubule cytoskeleton imaging, actives raise or lower the signal
In short: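 Read-out: alpha-tubulin immunofluorescence intensity by automated high-content imaging of fixed HepG2 cells after 24 h compound treatment. Ten concentrations, 0.39 to 200 uM, in duplicate; DMSO 0.5% v/v. Taxol positive control; DMSO-normalized bidirectional curve fitting.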

[6] = APR_HepG2_MitoticArrest_24hr: Apredica 24-hour HepG2 Assay for Mitotic Arrest (AID 2282910); conditions: high-content imaging, actives raise or lower the signal
In short: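 Treatment lasted 24 hr in the human HepG2 line at 0.39–200 uM, solvent held at 0.5% DMSO. Fixed cells were stained with Hoechst 33342 and anti-phospho-histone H3, imaged at 20x, and analysed by gain- or loss-of-signal fitting against DMSO.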

[7] = APR_HepG2_MitoMembPot_24hr: Apredica 24-hour HepG2 Assay for Mitochondrial Membrane Potential (AID 2282911); conditions: imaging, actives raise or lower the signal
In short: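 HepG2, 24 hr dosing, 10 concentrations 0.39–200 uM, 0.5% DMSO final. Live-cell MitoTracker Red CMXRos 250 nM 30 min, then 3.7% formaldehyde fix. HCS fluorescence imaging, 20x; bidirectional fit vs DMSO baseline.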

[8] = APR_HepG2_MitoMass_24hr: Apredica 24-hour HepG2 Assay for Mitochondrial Mass (AID 2282912); conditions: high-content imaging, actives raise or lower the signal
In short: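 HepG2, 24 hr dosing, 10 concentrations 0.39–200 uM in duplicate, DMSO 0.5% final. MitoTracker Red CMXRos 250 nM, 30 min pre-fix; 3.7% formaldehyde fix. Imaging-based fluorescence intensity; gain/loss fit vs DMSO baseline.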

[9] = APR_HepG2_p53Act_24hr: Apredica 24-hour HepG2 Assay for p53 Activation (AID 2282913); conditions: high-content imaging, actives raise or lower the signal;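 note: p53 protein immunofluorescence averaged per cell in HepG2 with Hoechst nuclei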
In short: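 Read-out: Cy5 immunofluorescence for p53 in fixed, permeabilized HepG2, imaged by HCS with Hoechst-defined nuclei. Dosing was 24 hr at 0.39–200 uM in 0.5% DMSO. Curves were fitted bidirectionally relative to DMSO.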

[10] = APR_HepG2_CellCycleArrest_72hr: Apredica 72-hour HepG2 Assay for Cell Cycle Arrest (AID 2282914); conditions: high-content imaging, actives raise or lower the signal
In short: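 HepG2, 72 hr exposure, 10-point 0.39–200 uM, duplicate, 0.5% DMSO final. Fix 3.7% formaldehyde 30 min RT, Triton X-100 0.5%, Hoechst 33342 2 ug/mL. ArrayScan 20x, six fields/well; DNA content per nucleus; bidirectional fit vs DMSO.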

Measured: AC50

O=C(O)Cc1ccccc1Nc1c(Cl)cccc1Cl
active: [1] 50 µM
inactive: all other assays above

CCOc1ccc2c(c1)C(C)=CC(C)(C)N2
inactive: all assays above

CNCc1cc(F)ccc1Oc1ccc(Cl)c(Cl)c1
inactive: [1] | [2] | [5] | [10]
active: [3] 54.7 µM | [4] 101 µM | [6] 31.4 µM | [7] 109 µM | [8] 32.6 µM | [9] 52.4 µM

Clc1cc(Cl)c(Cl)cc1Cl
inactive: all assays above

CC(C)c1ccc(C(=O)N=C(N)N)cc1S(C)(=O)=O
inactive: all assays above

Cc1ccc(C)c(O)c1C
active: [10] 12 µM
inactive: all other assays above

O=C(O)CCCCC(=O)O
inactive: all assays above

Cc1ccc(N(C)C)cc1
inactive: all assays above

NS(=O)(=O)c1cc2c(cc1Cl)NCNS2(=O)=O
inactive: all assays above

Cc1ccc2ncccc2c1
inactive: all assays above

CCc1c(C(=O)NN2CCCCC2)nn(-c2ccc(Cl)cc2Cl)c1-c1ccc(Br)cc1
active: [1] 1.69 µM | [2] 27.9 µM | [4] 21.5 µM | [5] 39 µM | [6] 46.8 µM | [8] 47 µM | [10] 14.6 µM
inactive: [3] | [7] | [9]

Nc1ccc2c(c1)C(=O)c1ccccc1C2=O
active: [10] 16.1 µM
inactive: all other assays above

Cc1cc(NC(=O)C(=O)O)cc(C)c1Oc1ccc(O)c2c1CCC2
inactive: all assays above

NCCO
inactive: all assays above

c1cc(-c2ccncc2)ccn1
inactive: all assays above

COCCOCCOC
inactive: all assays above

CCCCOC(=O)CCCCCCCCC(=O)OCCCC
inactive: all assays above

CN1CCCC1=O
inactive: all assays above

COc1cc(-c2nc(NC(=O)c3cc4cc(C)cc(C)c4n3CC(=O)O)sc2CCC2CCCCC2)c(OC)cc1Cl
active: [2] 38.6 µM | [3] 61.4 µM | [4] 29.3 µM | [5] 26.5 µM | [6] 35.1 µM | [7] 15 µM | [8] 14.4 µM | [9] 43.4 µM | [10] 23.4 µM
inactive: [1]

CC(CO)OC(C)CO (stereo not given) (tested in a mixture with another compound)
inactive: all assays above

COc1ccc(S(=O)(=O)N2C(=O)[C@@](c3ccccc3OC)(N3C[C@H](O)C[C@H]3C(=O)N(C)C)c3cc(Cl)ccc32)c(OC)c1
active: [2] 86.2 µM | [3] 93.2 µM | [4] 92.4 µM | [6] 63 µM | [8] 78.1 µM | [9] 68.6 µM
inactive: [1] | [5] | [7] | [10]

O=c1c(O)c(-c2ccc(O)c(O)c2)oc2cc(O)cc(O)c12
active: [1] 26.4 µM | [2] 58.4 µM | [7] 64.2 µM | [10] 103 µM
inactive: all other assays above

CC=Cc1ccc(O)c(OC)c1
active: [2] 105 µM
inactive: all other assays above

— PubChem BioAssay (EPA / NIEHS)
